High-throughput results (PubChem BioAssay)
Beta cell apopt: blocks beta cell apoptosis | INS-1E cytokine-induced death, ATP luminescence, 48 h; percent of positive-control rescue, neutral wells zero | protection from apoptosis, % (no concentration beside the values) | actives 0.8% (n = 300,000);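 active = Every replicate reaches about 75%, or at least half do and their mean reaches it too, limit read from the data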;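 also: higher means more ATP so stronger rescue from cytokine killing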
Gli-Sufu antag: blocks Gli-Sufu signaling in a luciferase reporter. AID 588413. inhibition, % at 5 µM. actives 0.74% (n = 340,000). Sufu-KO-LIGHT fibroblasts, Gli luciferase reporter luminescence;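 active = inhibition above about 55%, limit read from the data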
697 NFkB inh: inhibitors of the PMA/ionomycin-induced NF-kB reporter in 697 B cells; actives 0.33% (n = 330,000); inhibition, % at 4 µM; 697 B-cell NF-kB luciferase reporter, 16 h; in the data active = inhibition above about 35%
Mdm2-MdmX inh: human Mdm2/MdmX binding inhibition. O15151+Q00987. inhibition, % at 8 µM. SaOS-2 split-luciferase Mdm2/MdmX complementation, luminescence. actives 3% (n = 330,000);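 active = inhibition of at least 50% at 8 µM in the primary screen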
Jurkat NFkB inh: lowers PMA/ionomycin-induced NF-kB signal in Jurkat cells; PMA/ionomycin-induced NF-kB luciferase reporter, luminescence; inhibition, % at 4 µM; actives 0.53% (n = 330,000); AID 435003; in the data active = inhibition above about 50%
CSC inhib: cancer stem cell inhibition. cancer stem cell-like cells viability, luminescence. inhibition, % at 7.5 µM. actives 1.1% (n = 300,000). AID 2717; in the data active = inhibition above about 75%; tested in HMLE shEcad cells
Mdm2-MdmX conf: human Mdm2/MdmX binding inhibition, confirmed; inhibition, % at 8 µM; shares compounds with Mdm2-MdmX inh; actives 55% (n = 10,000); AID 489028; luminescent assay; in the data active = inhibition above about 40%
FLuc counter: inhibits full-length luciferase, flagging false Mdm2/MdmX hits. shares compounds with Mdm2-MdmX inh. inhibition, % at 8 µM. actives 77% (n = 6,200). SaOS-2 full-length luciferase counterscreen, luminescence;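 active = mean inhibition at 8 µM reaching about 37%, which flags the compound as non-specific, limit read from the data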;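 also: p53-null SaOS-2 cells with luciferase driven by a doxycycline-inducible promoter; compound on cells about two nights before reading with doxycycline added after day one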
Numbers stand for hits. This is a sample that favours compounds with a hit; in the whole collection about 4.5% have one here.

What do the screens show for `CC1=NN(c2ccc(Cl)cc2)C(=O)C1`?
Gli-Sufu antag: inactive; 697 NFkB inh: inactive; Mdm2-MdmX inh: inactive; Jurkat NFkB inh: inactive; CSC inhib: inactive

What do the screens show for `CN(C(=O)c1cccc(C#CC(C)(C)O)c1)C1CCCN(Cc2ccccc2F)C1` (stereo not given)?
Gli-Sufu antag: inactive; 697 NFkB inh: inactive; Mdm2-MdmX inh: inactive; Jurkat NFkB inh: inactive; CSC inhib: inactive

Results for O=C(Nc1cccc(C(=O)N2CCCCC2)c1)C1CCCCC1 ?
Gli-Sufu antag: inactive

What do the screens show for `CCN(CC)CCOC(=O)c1ccc(NC(=O)CSc2nnc(-c3cccs3)n2CC)cc1`?
Gli-Sufu antag: inactive

Results for COc1ccc([N+](=O)[O-])cc1NCc1ccccc1C ?
Beta cell apopt: inactive; Gli-Sufu antag: inactive; 697 NFkB inh: inactive; Mdm2-MdmX inh: inactive; Jurkat NFkB inh: inactive; CSC inhib: inactive

What do the screens show for `COc1cc([N+](=O)[O-])cc(/C=N/NC(=O)c2ccc(C)nc2)c1O`?
Beta cell apopt: inactive; Gli-Sufu antag: inactive; 697 NFkB inh: inactive; Mdm2-MdmX inh: 67; Jurkat NFkB inh: inactive; CSC inhib: inactive; Mdm2-MdmX conf: 54; FLuc counter: 81

What do the screens show for `Cc1ccc(NC(=O)CSC(C)C(=O)OCC(=O)N2CCN(C(=O)c3ccco3)CC2)cc1` (stereo not given)?
Beta cell apopt: inactive; Gli-Sufu antag: inactive; 697 NFkB inh: inactive; Mdm2-MdmX inh: inactive; Jurkat NFkB inh: inactive; CSC inhib: inactive

How did Cc1ccc(NC(=O)c2nc(S(=O)(=O)Cc3ccccc3)ncc2Cl)cc1 do in these assays?
Beta cell apopt: 109.1; Gli-Sufu antag: inactive; 697 NFkB inh: inactive; Mdm2-MdmX inh: 81.7; Jurkat NFkB inh: inactive; CSC inhib: 103.9; Mdm2-MdmX conf: 63.3; FLuc counter: 51.5

Results for Cc1noc(C)c1CSc1nc2sc3c(c2c(=O)n1C)CCCC3 ?
Beta cell apopt: inactive; Gli-Sufu antag: inactive; 697 NFkB inh: inactive; Mdm2-MdmX inh: inactive; Jurkat NFkB inh: inactive

Results for O=C(CN1C(=O)S/C(=C\C=C\c2ccccc2)C1=O)Nc1ccc(O)cc1 ?
Beta cell apopt: inactive; Gli-Sufu antag: inactive; 697 NFkB inh: inactive; Mdm2-MdmX inh: 78; Jurkat NFkB inh: inactive; CSC inhib: 79; Mdm2-MdmX conf: 42; FLuc counter: 81

What do the screens show for `CCc1nnc(NC(=O)CSc2nnc3nc(C)cc(C)n23)s1`?
Beta cell apopt: inactive; Gli-Sufu antag: inactive; 697 NFkB inh: inactive; Mdm2-MdmX inh: inactive; Jurkat NFkB inh: inactive

How did CNC(=O)c1nc(C)c(C2(C)CC(c3cccc([N+](=O)[O-])c3)=NO2)s1 (stereo not given) do in these assays?
Beta cell apopt: inactive; Gli-Sufu antag: inactive; 697 NFkB inh: inactive; Mdm2-MdmX inh: 53; Jurkat NFkB inh: inactive; CSC inhib: inactive; Mdm2-MdmX conf: 43; FLuc counter: 57

How did COc1cc(OC)cc(C(=O)NC(=S)Nc2nc(-c3cc4ccccc4o3)cs2)c1 do in these assays?
Beta cell apopt: inactive; Gli-Sufu antag: inactive; 697 NFkB inh: inactive; Mdm2-MdmX inh: 64.8; Jurkat NFkB inh: inactive; CSC inhib: inactive; Mdm2-MdmX conf: inactive

What do the screens show for `CCN1CCc2c(sc(NC(=O)c3ccc(S(=O)(=O)N4CCCC4)cc3)c2C(=O)NC)C1`?
Gli-Sufu antag: inactive; 697 NFkB inh: inactive; Mdm2-MdmX inh: 82.8; Jurkat NFkB inh: inactive; CSC inhib: inactive; Mdm2-MdmX conf: inactive

How did COc1cc(OC)cc(C(=O)Nc2ccc3c(c2)CCCN3C(=O)c2cccs2)c1 do in these assays?
Beta cell apopt: inactive; Gli-Sufu antag: inactive; 697 NFkB inh: inactive; Mdm2-MdmX inh: 78; Jurkat NFkB inh: inactive; CSC inhib: inactive; Mdm2-MdmX conf: 60; FLuc counter: 86

Results for COc1ccc(/C=N/NC(=O)c2[nH]nc3c2CCc2ccccc2-3)cc1OC ?
Beta cell apopt: inactive; Gli-Sufu antag: inactive; 697 NFkB inh: inactive; Mdm2-MdmX inh: 55.9; Jurkat NFkB inh: inactive; CSC inhib: inactive; Mdm2-MdmX conf: 68.0; FLuc counter: 74.5
